# PubChem BioAssay (Tox21)
# Several values for one entry are separate records, joined by “and”; a condition that tells them apart may be missing. Identical values can stand only once. Results filed as inconclusive are left out. A call without a number means that no potency is given here. Some compounds were tested as several samples or in several runs, with calls that do not always agree. Activity calls are given as the source filed them. Unless noted, the call rests on the fitted dose curve; in most records, active means well fitted curve in the direction sought with a large enough effect in the repeat runs; inconclusive means weak or mixed curves; inactive means no such curve, though single readings can be large; an effect the other way counts as inactive or inconclusive.
# Key:
# [1] = qHTS assay for small molecules that induce genotoxicity in human embryonic kidney cells expressing luciferase-tagged ATAD5 (AID 651632); further: nearly all actives have a fitted effect of over 15% in size
# How it was run: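 Concentration-response screen for ATAD5 upregulation in HEK293T luciferase reporter cells; 16 hr treatment at 37C, then luminescence after 30 min with Amplite at room temperature.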
# [2] = qHTS assay for small molecules that induce genotoxicity in human embryonic kidney cells expressing luciferase-tagged ATAD5 - cell viability (AID 651634; calls by dose curve; further: nearly all actives have a fitted effect of over 25% in size; further: potency means the concentration at half of the fitted maximal effect)
# How it was run: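 15.5 hr compound or vehicle exposure of HEK293T cells expressing luciferase-tagged ATAD5 at 37C; live-cell protease activity is read by fluorescence after 30 min of CellTiter-Fluor.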
# [3] = qHTS assay for small molecule disruptors of the mitochondrial membrane potential - cell viability (AID 720634; calls by dose curve; further: nearly all actives have a fitted effect of over 20% in size; further: potency means the concentration at half of the fitted maximal effect)
# How it was run: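 In this qHTS format, HepG2 cells plated overnight were pinned with compound, incubated 1 hr, and assayed for ATP luminescence with CellTiter-Glo after m-MPI dye addition.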
# [4] = qHTS assay to test for compound auto fluorescence at 535 nm (green) in HepG2 cells (AID 720675); further: potency means the concentration at half of the fitted maximal effect
# [5] = qHTS assay to test for compound auto fluorescence at 460 nm (blue) in HEK293 cells (AID 720678)
# How it was run: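 Blue-channel (Ex/Em 405/460 nm) intensity measured in HEK293 cultures after overnight compound exposure at 37C; signal expressed relative to triamterene. Cells plated 2,000 per well in 10% dialyzed FBS medium and allowed 4-5 hr to attach.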
# [6] = qHTS assay to test for compound auto fluorescence at 590 nm (red) in HEK293 cells (AID 720679)
# How it was run: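 Red-channel autofluorescence (Ex/Em 540/590 nm; Rose Bengal sodium reference) was measured after overnight 37C, 5% CO2 exposure of attached HEK293 cells, 2,000 per well in medium with 10% dialyzed FBS.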
# [7] = qHTS assay to test for compound auto fluorescence at 535 nm (green) in HEK293 cells (AID 720680); further: potency means the concentration at half of the fitted maximal effect
# [8] = qHTS assay to test for compound auto fluorescence at 460 nm (blue) in HEK293 cell free culture (AID 720681)
# How it was run: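 Blue fluorescence (Ex 405/Em 460 nm, triamterene-equivalent) was read immediately after pin transfer of compound or DMSO into medium (DMEM, 10% FBS) without cells.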
# [9] = qHTS assay to test for compound auto fluorescence at 535 nm (green) in HEK293 cell free culture (AID 720682); further: potency means the concentration at half of the fitted maximal effect
# How it was run: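 Measurement is a direct plate read of green fluorescence (485 nm in, 535 nm out) after compound addition to serum-supplemented DMEM lacking cells, with fluorescein used to express intensities.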
# [10] = qHTS assay to test for compound auto fluorescence at 590 nm (red) in HEK293 cell free culture (AID 720683)
# How it was run: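 Red-channel autofluorescence of compounds in culture medium (DMEM, 10% FBS), no cells, measured at 540/590 nm. Rose Bengal sodium is the reference fluorophore for equivalence.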
# [11] = qHTS assay to test for compound auto fluorescence at 590 nm (red) in HepG2 cell free culture (AID 720684)
# How it was run: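 No cells present: MEM + 10% FBS only. Compound pinned in, red label read (540/590 nm). Activity = fluorescence equivalent to Rose Bengal sodium.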
# [12] = qHTS assay to test for compound auto fluorescence at 535 nm (green) in HepG2 cell free culture (AID 720686); further: potency means the concentration at half of the fitted maximal effect
# [13] = qHTS assay to test for compound auto fluorescence at 460 nm (blue) in HepG2 cells (AID 720687)
# How it was run: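 Blue-channel autofluorescence (Ex/Em 405/460 nm, triamterene-equivalent) was measured after 1 hr compound exposure at 37 C, 5% CO2. Cells were HepG2, plated overnight at 37 C in MEM plus 10% FBS.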
# [14] = qHTS assay for small molecule agonists of the p53 signaling pathway - cell viability (AID 651633; calls by dose curve; further: nearly all actives have a fitted effect of over 30% in size; further: potency means the concentration at half of the fitted maximal effect)
# How it was run: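 Viability counter-read: CellTiter-Glo luminescence (30 min, room temperature) in the same p53RE-bla plates. These plates had been exposed to compounds for 16 h at 37 C.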
# [15] = qHTS assay for small molecule disruptors of the mitochondrial membrane potential (AID 720635); further: potency means the concentration at half of the fitted maximal effect
# How it was run: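 Mitochondrial membrane potential tracked with Mito-MPS dye, red aggregates (ex 540/em 590 nm) against green monomers (ex 490/em 535 nm). Compound treatment 1 hr at 37C, dye 30 min in HepG2.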
# [16] = qHTS assay to test for compound auto fluorescence at 460 nm (blue) in HepG2 cell free culture (AID 720685)
# How it was run: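 Cell-free plates of MEM plus 10% FBS received 23 nL compound or DMSO vehicle; blue-channel (405/460 nm) intensity scored against triamterene as reference fluorophore.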
# [17] = qHTS assay to test for compound auto fluorescence at 590 nm (red) in HepG2 cells (AID 720674)
# How it was run: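 1 hr compound incubation on HepG2 cells, 37 C, 5% CO2; plate read ex 540 nm / em 590 nm; intensities reported as Rose Bengal sodium equivalents.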
# [18] = molecular target: Glucocorticoid receptor (Homo sapiens) (UniProt P04150); assay: qHTS assay to identify small molecule agonists of the glucocorticoid receptor (GR) signaling pathway (AID 720691; active means well fitted activation curve with a large enough effect in the signal ratio in the repeat runs, not every such curve was filed as active; the % refers to the signal ratio)
# How it was run: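 Measures GR pathway activation through a GRE-beta-lactamase reporter stably integrated in HeLa cells, with 18 h compound treatment at 37 C and fluorescence detection using a FRET substrate.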
# [19] = molecular target: Glucocorticoid receptor (Homo sapiens) (UniProt P04150); assay: qHTS assay to identify small molecule antagonists of the glucocorticoid receptor (GR) signaling pathway (AID 720692; active means well fitted inhibition curve with a large enough effect in the signal ratio in the repeat runs, not every such curve was filed as active; the % refers to the signal ratio; further: potency means the concentration at half of the fitted maximal effect)
# How it was run: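 Tox21 10K library screened in concentration-response for blockade of dexamethasone (5 nM final)-induced GRE-bla reporter activity in HeLa cells; 18 h treatment, fluorescence read.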
# Tags describe the fitted curve by direction and shape or compound fluorescence and quenching.
# Sequence of Glucocorticoid receptor (Homo sapiens) (P04150 whole entry, looked up): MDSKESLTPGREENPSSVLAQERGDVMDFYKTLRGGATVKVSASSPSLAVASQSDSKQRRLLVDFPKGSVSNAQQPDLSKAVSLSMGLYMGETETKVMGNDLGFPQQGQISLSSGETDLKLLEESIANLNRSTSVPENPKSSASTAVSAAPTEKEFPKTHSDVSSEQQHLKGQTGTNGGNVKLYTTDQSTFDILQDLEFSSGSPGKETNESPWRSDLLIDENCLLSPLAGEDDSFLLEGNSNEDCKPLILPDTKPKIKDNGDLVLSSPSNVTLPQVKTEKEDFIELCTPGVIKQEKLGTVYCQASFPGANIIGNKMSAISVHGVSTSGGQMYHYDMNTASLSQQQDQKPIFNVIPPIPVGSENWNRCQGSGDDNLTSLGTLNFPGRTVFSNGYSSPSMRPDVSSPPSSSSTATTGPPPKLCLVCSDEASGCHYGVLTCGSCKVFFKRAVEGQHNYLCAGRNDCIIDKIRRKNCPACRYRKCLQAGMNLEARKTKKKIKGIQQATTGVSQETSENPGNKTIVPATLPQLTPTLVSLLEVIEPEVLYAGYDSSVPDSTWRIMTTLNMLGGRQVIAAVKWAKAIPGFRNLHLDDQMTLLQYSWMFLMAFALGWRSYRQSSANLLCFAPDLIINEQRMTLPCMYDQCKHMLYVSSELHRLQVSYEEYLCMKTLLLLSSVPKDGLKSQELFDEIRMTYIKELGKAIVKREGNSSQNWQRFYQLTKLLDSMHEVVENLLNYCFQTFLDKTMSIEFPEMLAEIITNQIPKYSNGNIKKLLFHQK
Compound,Potency [1],Potency [2],Potency [3],Potency [4],Potency [5],Potency [6],Potency [7],Potency [8],Potency [9],Potency [10],Potency [11],Potency [12],Potency [13],Potency [14],Potency [15],Potency [16],Potency [17],Potency [18],Potency [19]
C#C[C@]1(O)CC[C@H]2[C@@H]3[C@H](C)CC4=C(CCC(=O)C4)[C@H]3CC[C@@]21C,inactive,inactive,inactive,inactive,inactive,inactive,inactive,inactive,inactive,inactive,inactive,inactive,inactive,–,–,–,–,–,–
CCCCCCCCCCCCCC[N+](C)(C)Cc1ccccc1,inactive,69.6 µM (active),62.1 µM (active),inactive,inactive,inactive,inactive,inactive,inactive,inactive,inactive,inactive,inactive,23.7 µM (active) and 69.6 µM (active),11.9 µM (active) and 27.7 µM (active),inactive,–,–,–
CC(C)(C)c1csc(-c2cc3cc(OCc4ccccc4CC(=O)O)ccc3o2)n1,inactive,24.3 µM (active),61.1 µM (active),inactive,inactive,inactive,–,inactive,inactive,inactive,inactive,inactive,inactive,15.4 µM (active),4.86 µM (active),–,–,–,–
CCN(CC)C(=O)c1cc(S(=O)(=O)Cc2ccccc2)c(N2CCC(c3ccccc3)CC2)cc1N(CC)CCN(C)C,inactive,–,–,inactive,inactive,inactive,–,inactive,inactive,inactive,inactive,inactive,–,29.8 µM (active),–,inactive,inactive,inactive,21.3 µM (active) and inactive
COC1=C(OC)C(=O)C(CCCCCCCCCCO)=C(C)C1=O,inactive,inactive,inactive,inactive,inactive,inactive,inactive,inactive,inactive,inactive,inactive,inactive,inactive,29.8 µM (active),–,inactive,inactive,inactive,–
CN(C)C(=O)COC(=O)Cc1ccc(OC(=O)c2ccc(N=C(N)N)cc2)cc1,inactive,–,inactive,inactive,inactive,inactive,inactive,inactive,inactive,inactive,inactive,inactive,inactive,inactive,inactive,–,inactive,inactive,inactive
COC(=O)C1=C(C)NC(C)=C(C(=O)OCCN2CCN(C(c3ccccc3)c3ccccc3)CC2)C1c1cccc([N+](=O)[O-])c1 (stereo unspecified),inactive,11.9 µM (active),–,inactive,–,inactive,inactive,inactive,inactive,inactive,inactive,inactive,inactive,–,10.6 µM (active),inactive,inactive,inactive,–
O=C1OC2(c3ccc(O)cc3Oc3cc(O)ccc32)c2ccc(N=C=S)cc21,inactive,–,inactive,39.8 µM (active),–,inactive,39.8 µM [fluorescent] (active),inactive,39.8 µM [fluorescent] (active),inactive,inactive,35.5 µM [fluorescent] (active),inactive,inactive,–,inactive,–,inactive,inactive
